Screening results (PubChem BioAssay)
FBA Mtb inh – Mtb FBA enzyme inhibitors, primary screen, biochemical, fluorescence, strain H37Rv; Fructose-bisphosphate aldolase (Mycobacterium tuberculosis (strain ATCC 25618 / H37Rv)), …; 2.3% of 360,000 active; purified M. tuberculosis FBA, fluorescence read-out; inhibition, % at 1 µM;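 note: 0% = vehicle and 100% = reference inhibitor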
Target sequence (P9WQA3 whole entry, looked up): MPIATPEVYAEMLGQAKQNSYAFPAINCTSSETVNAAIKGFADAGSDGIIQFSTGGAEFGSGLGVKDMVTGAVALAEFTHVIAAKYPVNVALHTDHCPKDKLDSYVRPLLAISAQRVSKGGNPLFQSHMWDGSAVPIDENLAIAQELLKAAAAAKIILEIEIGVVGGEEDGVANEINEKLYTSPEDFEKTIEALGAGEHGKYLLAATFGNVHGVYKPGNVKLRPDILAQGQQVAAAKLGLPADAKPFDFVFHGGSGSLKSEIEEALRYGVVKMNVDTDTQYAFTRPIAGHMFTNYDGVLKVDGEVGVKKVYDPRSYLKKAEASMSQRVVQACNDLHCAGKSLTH
CCHF vOTU inh – CCHFV vOTU protease inhibitors, primary screen, biochemical, Pep-AMC substrate, fluorescence; inhibition, % at 11.5 µM; Crimean-Congo hemorrhagic fever virus L polyprotein viral ovarian tumor (vOTU) protease …; 0.55% of 370,000 active; AID 651958, 2012; in the data active = inhibition above about 30%; note: 0% = vehicle wells with enzyme and 100% = no enzyme wells
BH1578 lux ind – inducers of Vibrio cholerae quorum light production without autoinducers, primary screen, BH1578 luxS cqsA deficient, single point | V. cholerae BH1578 lux reporter, luminescence, 6 h | activation, % at 18.7 µM | 0.16% of 350,000 active | AID 588436, 2011; in the data active = activation mostly above about 9.7%, no sharp cut-off
GDH-TPI counter-1 – GDH-TPI coupling enzyme inhibitors, primary screen, artefact control for M. tuberculosis FBA inhibitor project, biochemical, absorbance, full deck | AID 588335, 2011 | GDH-TPI coupled enzyme counterscreen, NADH absorbance | inhibition, % at 4.8 µM | 1.2% of 360,000 active; in the data active = inhibition above about 30%;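 note: 0% = DMSO wells and 100% = wells lacking the enzyme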
Mtb FBA confirm – M. tuberculosis aldolase blockers, biochemical, fluorescence, strain H37Rv, confirmation; 78% of 5,600 active; purified M. tuberculosis FBA, fluorescence read-out; shares compounds with FBA Mtb inh; AID 651616, 2012; inhibition, % at 1 µM;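 note: 0% = vehicle wells and 100% = reference inhibitor wells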
GDH-TPI counter-2 – GDH-TPI coupling enzyme inhibitors, artefact control for M. tuberculosis FBA inhibitor project, biochemical, fluorescence, high throughput; inhibition, % at 1 µM; shares compounds with FBA Mtb inh; GDH-TPI coupled enzyme counterscreen; 81% of 5,600 active; AID 652141, 2013; in the data active = inhibition above about 10%
* marks the source's active call; other numbers are inactive results; i = inactive; · = no result given; + = active, no number. Rows were chosen to be rich in hits. Some 3.9% of all compounds tested hit in one or more screens of this group. Cut-off read from the data, not from the text of the source, unless noted: active = inhibition above about 27%; inactive = the rest.

SMILES	FBA Mtb inh	CCHF vOTU inh	BH1578 lux ind	GDH-TPI counter-1	Mtb FBA confirm	GDH-TPI counter-2
Nc1c(C(=O)Nc2nc3ccccc3s2)sc2nc(-c3cccs3)ccc12	52*	·	-6	35*	123*	114*
CNc1nc(Cl)nc(Nc2ccccc2)n1	0	6	0	6	·	·
O=C(Nc1ccc(F)cc1)c1ccc2snnc2c1	46*	3	-1	5	122*	114*
COc1cccc(CN(C)C[C@@H]2OCc3cnnn3CCCC(=O)N([C@H](C)CO)C[C@H]2C)c1	-2	-8	0	-9	·	·
O=C(OCC(=O)N1CCCC1)c1cc([N+](=O)[O-])ccc1Cl	4	-3	-1	9	·	·
COC(=O)c1ccc2ccn(CC(=O)NC(C)C)c2c1	85*	-39	-6	-4	191*	143*
CCOc1ccc(C(=O)NC(C)C2COc3ccccc3O2)cc1 (stereo not given)	2	4	i	-10	·	·
CCC(C)Sc1cc(-c2nc3ccccn3c2NC2CCCCC2)ccc1OC (stereo not given)	34*	-5	-7	12	87*	78*
CNC(=O)/C(C#N)=C/c1c(N2CCN(C)CC2)nc2c(C)cccn2c1=O	28*	-28	-1	17	62*	59*
CN1CC=C2C(C#N)=C(N)C(C#N)(C#N)C(c3ccsc3)C2C1 (stereo not given)	30*	-20	i	8	79*	65*
CCOC(=O)c1c(-c2ccc(Cl)cc2)cn2ccccc12	64*	-6	i	24	+	172*
CS(=O)(=O)NN1C(=O)c2ccccc2NC12CCCC2	35*	-105	0	7	131*	107*
Cc1ccc(C)c(S(=O)(=O)NCC(c2ccco2)N2CCc3ccccc3C2)c1 (stereo not given)	74*	4	i	3	81*	74*
COC(=O)c1c(C)c2c(C)cc3ccccn3c-2c1C(=O)OC	2	4	i	20	·	·
C[C@@H](NC(=O)c1cc2c([nH]c3ccccc32)c(-c2ccccc2)n1)C(=O)O	29*	-28	i	7	71*	61*
O=C(O)c1ccc(C=NNC(=O)c2cc(-c3ccc(Cl)cc3)n[nH]2)cc1	·	8	·	·	·	·
CCN1CCCC1CNC(=O)c1cc2cc(F)ccc2[nH]1 (stereo not given)	30*	2	-1	-1	+	+
COc1ccc(CNc2nc(C)cc(C)c2C#N)cc1	29*	-13	-1	19	40*	26*
CCCCS(=O)(=O)Nc1ccc(C)cn1	41*	-29	i	-1	+	+
COc1ccc(C2Nc3ccccc3C(=O)N2NS(C)(=O)=O)cc1OC (stereo not given)	25	-52	3	5	·	·
CCCCN(C(=O)c1ccccc1F)c1c(N)n(CCC)c(=O)[nH]c1=O	1	-6	0	-16	·	·
COc1ccc(CC(=O)Nc2cccc(-c3cn4ccccc4n3)c2)cc1	31*	4	0	6	123*	86*
NC(N)=N/N=C/c1ccc(N(c2ccccc2)c2ccccc2)cc1	104*	-54	-1	8	71*	49*
Cc1ccc(C(=O)NC(Cc2cccc(C(F)(F)F)c2)C(=O)O)cc1 (stereo not given)	0	5	6	8	·	·
CC[C@]12c3[nH]c4cc(-c5ccco5)ccc4c3CCN1C(=O)[C@@H](CC(=O)NC(C)(C)C)C[C@@H]2C(=O)N1CCN(C(=O)C2CC2)CC1	27*	-53	-1	15	63*	52*
COc1ccc(C(=O)C2CCCN(Cc3ccc4nonc4c3)C2)c(OC)c1 (stereo not given)	57*	-4	-3	3	153*	135*
CCOC(=O)c1nc(-c2ccccc2)oc1N1CCOCC1	97*	-33	0	4	120*	95*
O=C(CSc1n[nH]c(-c2ccccn2)n1)Nc1ccc(Cl)cc1	-2	-1	0	6	·	·
O=C1C(Cl)=C(Nc2ccccc2)C(=O)c2ccccc21	-4	22	0	14	·	·
Cc1oc2cc(O)ccc2c(=O)c1Oc1ccc2ccccc2c1	111*	-77	·	4	53*	38*
